PubChem BioAssay AID1159580 (chemical genetic matrix, 2015)
The campaign covered roughly 5,500 compounds. About 2,000 (36%) were called active. Inconclusive results (about 18%) are left out. No stated cut-off is given here; in the data, active means normalized growth mostly below about 0.91 (no sharp cut-off); inconclusive means no clear call, values can overlap the other calls; inactive means mostly above about 0.92. This is one part of the list.

Experiment: chemical genetic growth profiling, strain panel (AID 1159580);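 further: tested at 20 µM; growth read once vehicle control cultures reached saturation at 30 °C; 1 = growth at the plate median or of vehicle wells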
Conditions: growth OD

Measured: normalized growth

COc1cc([C@@H]2c3cc4c(cc3[C@H](O)[C@H]3COC(=O)[C@H]23)OCO4)cc(OC)c1OC
inactive: S. cerevisiae deletion strains, locus YJR075W, strain HOC1, stronger effect = lower value 1.03 | S. cerevisiae deletion strains, locus YKL009W, strain mrt4, stronger effect = lower value 1.04 | S. cerevisiae deletion strains, locus YKL068W, stronger effect = lower value 1.01 | S. cerevisiae deletion strains, locus YKL085W, strain MDH1 (second series), stronger effect = lower value 1.01 | S. cerevisiae deletion strains, locus YKL085W, strain MDH1, stronger effect = lower value 1.01 | S. cerevisiae deletion strains, locus YKL160W, strain elf1, stronger effect = lower value 1 | S. cerevisiae deletion strains, locus YKL190W, strain CNB1, stronger effect = lower value 1.01 | S. cerevisiae deletion strains, locus YKR001C, strain vps1, stronger effect = lower value 1.01 | S. cerevisiae deletion strains, locus YKR026C, strain gcn3, stronger effect = lower value 1.01 | S. cerevisiae deletion strains, locus YKR091W, strain srl3, stronger effect = lower value 1.01 | S. cerevisiae deletion strains, locus YLL001W, strain dnm1, stronger effect = lower value 0.984 | S. cerevisiae deletion strains, locus YLL026W, stronger effect = lower value 1 | S. cerevisiae deletion strains, locus YLL041C, strain sdh2, stronger effect = lower value 1.01 | S. cerevisiae deletion strains, locus YLR027C, strain aat2, stronger effect = lower value 1.01 | S. cerevisiae deletion strains, locus YLR039C, strain RIC1, stronger effect = lower value 1.02 | S. cerevisiae deletion strains, locus YLR058C, strain SHM2, stronger effect = lower value 1.01 | S. cerevisiae deletion strains, locus YLR102C, strain apc9, stronger effect = lower value 1.01 | S. cerevisiae deletion strains, locus YLR113W, strain HOG1, stronger effect = lower value 0.924 | S. cerevisiae deletion strains, locus YLR221C, strain rsa3, stronger effect = lower value 1.02 | S. cerevisiae deletion strains, locus YLR258W, strain gsy2, stronger effect = lower value 1.02 | S. cerevisiae deletion strains, locus YLR262C, strain YPT6 (second series), stronger effect = lower value 1.01 | S. cerevisiae deletion strains, locus YLR262C, strain YPT6, stronger effect = lower value 1.05 | S. cerevisiae deletion strains, locus YLR268W, strain sec22, stronger effect = lower value 1.06 | S. cerevisiae deletion strains, locus YLR320W, strain mms22, stronger effect = lower value 1.05 | S. cerevisiae deletion strains, locus YLR330W, strain CHS5, stronger effect = lower value 1.01 | S. cerevisiae deletion strains, locus YLR342W, strain FKS1 (second series), stronger effect = lower value 1.02 | S. cerevisiae deletion strains, locus YLR342W, strain FKS1, stronger effect = lower value 1.02 | S. cerevisiae deletion strains, locus YLR357W, strain rsc2, stronger effect = lower value 1.05 | S. cerevisiae deletion strains, locus YLR370C, strain arc18, stronger effect = lower value 1.02 | S. cerevisiae deletion strains, locus YLR371W, strain rom2, stronger effect = lower value 1.02 | S. cerevisiae deletion strains, locus YLR384C, strain iki3, stronger effect = lower value 0.998 | S. cerevisiae deletion strains, locus YLR418C, strain cdc73, stronger effect = lower value 1.02 | S. cerevisiae deletion strains, locus YML016C, strain PPZ1, stronger effect = lower value 1.01 | S. cerevisiae deletion strains, locus YML032C, strain rad52, stronger effect = lower value 1.05 | S. cerevisiae deletion strains, locus YML120C, strain ndi1, stronger effect = lower value 1.02 | S. cerevisiae deletion strains, locus YML124C, strain tub3, stronger effect = lower value 1 | S. cerevisiae deletion strains, locus YMR058W, strain fet3, stronger effect = lower value 1.02 | S. cerevisiae deletion strains, locus YMR078C, strain ctf18, stronger effect = lower value 1.02 | S. cerevisiae deletion strains, locus YMR125W, strain sto1, stronger effect = lower value 1.01 | S. cerevisiae deletion strains, locus YMR129W, stronger effect = lower value 1.01 | S. cerevisiae deletion strains, locus YMR205C, strain PFK2, stronger effect = lower value 1.03 | S. cerevisiae deletion strains, locus YMR223W, strain ubp8, stronger effect = lower value 0.985 | S. cerevisiae deletion strains, locus YMR231W, strain pep5, stronger effect = lower value 1.01 | S. cerevisiae deletion strains, locus YMR263W, strain SAP30, stronger effect = lower value 1.02 | S. cerevisiae deletion strains, locus YMR307W, strain GAS1, stronger effect = lower value 0.994 | S. cerevisiae deletion strains, locus YNL067W, strain RPL9B, stronger effect = lower value 1.03 | S. cerevisiae deletion strains, locus YNL071W, strain lat1, stronger effect = lower value 1.01 | S. cerevisiae deletion strains, locus YNL128W, strain TEP1, stronger effect = lower value 1.02 | S. cerevisiae deletion strains, locus YNL153C, strain GIM3, stronger effect = lower value 1.03 | S. cerevisiae deletion strains, locus YNL183C, strain NPR1, stronger effect = lower value 0.926 | S. cerevisiae deletion strains, locus YNL209W, strain ssb2, stronger effect = lower value 1.02 | S. cerevisiae deletion strains, locus YNL233W, strain BNI4, stronger effect = lower value 1.03 | S. cerevisiae deletion strains, locus YNL248C, strain rpa49, stronger effect = lower value 1.01 | S. cerevisiae deletion strains, locus YNL250W, strain rad50, stronger effect = lower value 1.01 | S. cerevisiae deletion strains, locus YNL271C, strain bni1, stronger effect = lower value 1.01 | S. cerevisiae deletion strains, locus YNL298W, strain CLA4, stronger effect = lower value 1.01 | S. cerevisiae deletion strains, locus YNL307C, strain MCK1, stronger effect = lower value 1 | S. cerevisiae deletion strains, locus YNL322C, strain KRE1 (second series), stronger effect = lower value 1.01 | S. cerevisiae deletion strains, locus YNL322C, strain KRE1, stronger effect = lower value 1.01 | S. cerevisiae deletion strains, locus YNR049C, strain mso1, stronger effect = lower value 1 | S. cerevisiae deletion strains, locus YNR052C, strain pop2, stronger effect = lower value 1.01 | S. cerevisiae deletion strains, locus YOL006C, strain TOP1, stronger effect = lower value 1.07 | S. cerevisiae deletion strains, locus YOL012C, strain htz1 0.833 | S. cerevisiae deletion strains, locus YOL147C, strain pex11, stronger effect = lower value 1 | S. cerevisiae deletion strains, locus YOR001W, strain rrp6, stronger effect = lower value 1.01 | S. cerevisiae deletion strains, locus YOR061W, strain CKA2, stronger effect = lower value 1.01 | S. cerevisiae deletion strains, locus YOR069W, strain VPS5, stronger effect = lower value 1.01 | S. cerevisiae deletion strains, locus YOR070C, strain gyp1, stronger effect = lower value 1.02 | S. cerevisiae deletion strains, locus YOR080W, strain dia2, stronger effect = lower value 1.01 | S. cerevisiae deletion strains, locus YOR083W, strain WHI5, stronger effect = lower value 1.01 | S. cerevisiae deletion strains, locus YOR106W, strain vam3, stronger effect = lower value 1.02 | S. cerevisiae deletion strains, locus YOR136W, strain idh2, stronger effect = lower value 1 | S. cerevisiae deletion strains, locus YOR144C, strain elg1, stronger effect = lower value 1.01 | S. cerevisiae deletion strains, locus YOR184W, strain ser1, stronger effect = lower value 1.02 | S. cerevisiae deletion strains, locus YOR231W, strain MKK1, stronger effect = lower value 0.947 | S. cerevisiae deletion strains, locus YOR265W, strain rbl2, stronger effect = lower value 1.01 | S. cerevisiae deletion strains, locus YOR270C, strain vph1, stronger effect = lower value 0.996 | S. cerevisiae deletion strains, locus YOR290C, strain snf2, stronger effect = lower value 0.98 | S. cerevisiae deletion strains, locus YOR316C, strain cot1, stronger effect = lower value 1.01 | S. cerevisiae deletion strains, locus YPL051W, strain arl3, stronger effect = lower value 1.01 | S. cerevisiae deletion strains, locus YPL055C, strain LGE1, stronger effect = lower value 1.04 | S. cerevisiae deletion strains, locus YPL078C, strain atp4, stronger effect = lower value 0.997 | S. cerevisiae deletion strains, locus YPL106C, strain sse1, stronger effect = lower value 1.03 | S. cerevisiae deletion strains, locus YPL240C, strain hsp82, stronger effect = lower value 1.02 | S. cerevisiae deletion strains, locus YPL241C, strain CIN2, stronger effect = lower value 1.01 | S. cerevisiae deletion strains, locus YPL256C, strain CLN2, stronger effect = lower value 0.942 | S. cerevisiae deletion strains, locus YPR119W, strain clb2, stronger effect = lower value 1.01 | S. cerevisiae deletion strains, locus YPR141C, strain kar3, stronger effect = lower value 1.01 | S. cerevisiae deletion strains, locus YPR163C, strain tif3, stronger effect = lower value 1.02 | S. cerevisiae deletion strains, locus YPR167C, strain met16, stronger effect = lower value 1.01 | S. cerevisiae deletion strains, strain wtn01, stronger effect = lower value 1.03 | S. cerevisiae strains, strain wild type, stronger effect = lower value 1.01
